Compounds with a hit are over-represented: about 1.2% of the library has one in this group of screens.
RGS8-Gao – modulates binding of RGS8 to human Galphao. multiplexed bead flow cytometry; actives lie on both sides. 220,000 compounds, 0.34% hits. AID 1423. response (percent of control binding), % at 10 µM. P09471; in the data active = response below about 60% or above about 140%; inactive = in between;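 note: Galphao activated as the GDP aluminium fluoride complex binding bead-coupled RGS8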
Target sequence (P09471 whole entry, looked up): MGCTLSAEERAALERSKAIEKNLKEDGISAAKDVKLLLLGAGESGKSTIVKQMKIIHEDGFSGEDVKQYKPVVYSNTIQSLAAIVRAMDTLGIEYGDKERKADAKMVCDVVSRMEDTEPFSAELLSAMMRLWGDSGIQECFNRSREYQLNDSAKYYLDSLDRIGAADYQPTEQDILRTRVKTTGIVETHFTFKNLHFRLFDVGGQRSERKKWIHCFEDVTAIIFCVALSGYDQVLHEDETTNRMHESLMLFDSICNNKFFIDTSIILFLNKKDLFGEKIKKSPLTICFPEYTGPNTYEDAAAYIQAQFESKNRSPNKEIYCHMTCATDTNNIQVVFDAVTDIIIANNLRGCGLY
Avidin bead fluor – compound fluoresces at 488/530 nm on avidin beads. AID 1775. compound fluorescence 488/530 nm, flow cytometry; active compounds read high. 220,000 compounds, 0.38% hits. fluorescence (KMESF) at 10 µM; in the data active = fluorescence above about 47
RGS7-Gao reg – modulates binding of RGS7 to human Galphao; 220,000 compounds, 0.35% hits; binding response (% of control), % at 10 µM; P09471; Multiplexed bead flow cytometry; actives lie on both sides; in the data active = binding response below about 49% or above about 150%; inconclusive = no clear call, values can overlap the other calls; inactive = in between;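 note: fluorescent Galphao held in activated GDP-AlF4 state binding bead-coupled RGS7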
RGS4-Gao reg – modulates binding of RGS4 to human Galphao; AID 1415; 220,000 compounds, 0.33% hits; Multiplexed bead flow cytometry; actives lie on both sides; binding response (% of control), % at 10 µM; P09471; in the data active = binding response below about 49% or above about 150%; inactive = in between;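 note: fluorescent Galphao activated with aluminum fluoride binding bead-coupled RGS4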
RGS16-Gao – RGS16-Galphao interaction regulator (human). bead-based flow cytometry RGS16-Galphao binding, fluorescence; actives lie on both sides. binding response (% of control), % at 10 µM. 220,000 compounds, 0.38% hits. AID 1441;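 note: Galphao activated by GDP with aluminum fluoride before binding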
GSH fluor – compound fluoresces at 488/530 nm on GSH beads | GSH beads flow cytometry, compound fluorescence 488/530 nm; active compounds read high | fluorescence (KMESF) at 10 µM | 190,000 compounds, 0.25% hits | AID 1776; in the data active = fluorescence above about 89;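 note: glutathione beads carrying GST-tagged Bcl family fusion proteins plus one bare bead set; values are compound well signal with DMSO vehicle wells as background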
RGS4-Gao HTS – RGS4-Galphao interaction regulator (human) | shares compounds with RGS16-Gao | multiplexed bead flow cytometry, RGS–Galpha-o binding | RGS4–Galpha-o binding response, % at 10 µM | 1,600 compounds, 99% hits;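 note: fluorescently labeled Galpha-o bound to GDP with aluminium fluoride binding biotinylated RGS beads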
Target sequence (P09471 whole entry, looked up): as above
Target sequence (P49798 whole entry, looked up): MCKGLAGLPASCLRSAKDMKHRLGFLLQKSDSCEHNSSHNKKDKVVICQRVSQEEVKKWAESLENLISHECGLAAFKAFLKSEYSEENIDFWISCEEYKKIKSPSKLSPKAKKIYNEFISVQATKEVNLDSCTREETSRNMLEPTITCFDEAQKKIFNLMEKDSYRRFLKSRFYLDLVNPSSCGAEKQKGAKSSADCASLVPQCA
Avidin counter – counter-screen: compounds disrupting biotin binding to avidin beads | 1,700 tested, under 10 active | streptavidin beads, fluorescein-biotin binding, flow cytometry | AID 1783 | shares compounds with RGS16-Gao | inhibition, % at 10 µM;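 active = inhibition above 50%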;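 note: median green fluorescence of gated singlet beads compared with DMSO control wells; 0% = DMSO wells and 100% = complete loss of bead fluorescence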
RGS8-Gao confirm – confirmation of regulators of human RGS8-Galphao interaction. shares compounds with RGS16-Gao. bead-based flow cytometry RGS8-Galphao binding, fluorescence; actives lie on both sides. binding response (% of control), % at 10 µM. 1,700 compounds, 3% hits. AID 1836; in the data active = binding response below about 72% or above about 130%; inactive = in between;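 note: Galphao activated as GDP AlF4 complex before binding bead RGS8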
RGS7-Gao single – RGS7-Galphao interaction regulation, single point confirmation; shares compounds with RGS16-Gao; 1,700 compounds, 7.8% hits; response (percent of control binding), % at 10 µM; bead-based flow cytometry RGS7-Galphao binding; actives lie on both sides; in the data active = response below about 75% or above about 130%; inactive = in between;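 note: fluorescent Galphao activated with GDP and aluminum fluoride binding bead-coupled RGS7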
RGS16-Gao conf – RGS16-Galphao interaction regulation, single point confirmation; response (% of control binding), % at 10 µM; shares compounds with RGS16-Gao; 1,700 compounds, 4% hits; bead-based flow cytometry, RGS16-Galphao binding; actives lie on both sides; in the data active = response below about 74% or above about 130%; inactive = in between;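 note: Galphao activated as the GDP aluminium fluoride complex binding bead-coupled RGS16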
RGS4-Gao single – RGS4-Galphao interaction regulation, single point confirmation; binding response (% of control), % at 10 µM; shares compounds with RGS16-Gao; 1,700 compounds, 4% hits; RGS4-Galphao binding, multiplexed bead flow cytometry; actives lie on both sides; in the data active = binding response below about 74% or above about 130%; inactive = in between
RGS19-Gao conf – confirmation of regulators of human RGS19-Galphao interaction | response (percent of control binding), % at 10 µM | bead-based flow cytometry RGS19-Galphao binding; actives lie on both sides | 1,700 compounds, 5% hits | shares compounds with RGS16-Gao | AID 1841; in the data active = response below about 50% or above about 160%; inactive = in between;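 note: 100% = no compound control and 0% = blank background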
* marks the source's active call; other numbers are inactive results; [ ] = another dose, or the depositor's remark. Unless noted, the rule behind the calls is not given here.

Cc1ccc(CNC(=O)CCC2CCCN(Cc3cc4ccccc4o3)C2)o1 (stereo not drawn) was read as RGS8-Gao 100.1, Avidin bead fluor 7, RGS7-Gao reg inconclusive, RGS4-Gao reg 91.1 and RGS16-Gao 96.6.
`NC(=O)c1c(NC(=O)CN2C(=O)CCC2=O)sc2c1CCCCC2` gave RGS8-Gao 104.8, Avidin bead fluor 8, RGS7-Gao reg 106.3, RGS4-Gao reg 105.1, RGS16-Gao 113.4 and GSH fluor 28.
For COc1ccc(C2=NN(C(=S)Nc3ccccc3)C(c3ccccc3)C2)cc1 (stereo not drawn) the results were RGS8-Gao 134.1, Avidin bead fluor 12, RGS7-Gao reg 118.2, RGS4-Gao reg 116.8, RGS16-Gao 385.0*[activator], GSH fluor 11, RGS4-Gao HTS 116.8*, Avidin counter -0.4, RGS8-Gao confirm 106.5, RGS7-Gao single 102.3, RGS16-Gao conf 109.0, RGS4-Gao single 104.8 and RGS19-Gao conf 118.1.
Screening COc1ccc(C(CCNCc2ccc(N(C)C)cc2)C(C)C)cc1 (stereo not drawn) returned RGS8-Gao 107.7, Avidin bead fluor 4, RGS7-Gao reg inconclusive, RGS4-Gao reg 106.0 and RGS16-Gao 109.5.
CC/C(=N/NC(=O)c1ccccc1)c1ccc(OCCN2CCOCC2)cc1 was read as RGS8-Gao 188.7*[activator], Avidin bead fluor 2, RGS7-Gao reg 189.7*[activator], RGS4-Gao reg 206.9*[activator], RGS16-Gao 229.3, GSH fluor 11, Avidin counter 1.1, RGS8-Gao confirm 100.5, RGS7-Gao single 98.2, RGS16-Gao conf 99.0, RGS4-Gao single 99.2 and RGS19-Gao conf 109.8.
Screening CN(/N=C/c1cccnc1)c1cnc2ccccc2n1 returned RGS8-Gao 104.1, Avidin bead fluor 22, RGS7-Gao reg 100.0, RGS4-Gao reg 103.6, RGS16-Gao 110.2 and GSH fluor 9.
For c1ccc(-n2cc(CNCCc3cscn3)c(-c3ccc4c(c3)OCO4)n2)cc1 the results were RGS8-Gao 106.1, Avidin bead fluor 6, RGS7-Gao reg 107.1, RGS4-Gao reg 106.5, RGS16-Gao 119.9 and GSH fluor 8.
`NC(=O)c1ccc(C23CC4CC(CC(C4)C2)C3)o1` gave RGS8-Gao 118.3, Avidin bead fluor 13, RGS7-Gao reg 95.5, RGS4-Gao reg 100.6, RGS16-Gao 202.2*[activator], GSH fluor 6, RGS4-Gao HTS 100.6*, Avidin counter -0.7, RGS8-Gao confirm 109.8, RGS7-Gao single 99.7, RGS16-Gao conf 108.4, RGS4-Gao single 98.7 and RGS19-Gao conf 90.1.
COc1ccc(-n2nc(C(=O)NCC(=O)N3CCN(C)CC3)c3ccccc3c2=O)cc1OC was read as RGS8-Gao 141.8*[activator], Avidin bead fluor 7, RGS7-Gao reg 110.2, RGS4-Gao reg 108.5, RGS16-Gao 222.4, GSH fluor 40, RGS4-Gao HTS 108.5*, Avidin counter -0.2, RGS8-Gao confirm 100.3, RGS7-Gao single 99.3, RGS16-Gao conf 97.6, RGS4-Gao single 98.4 and RGS19-Gao conf 91.9.
Screening CCOc1c(O)ccc(C2NC(=O)N(C)C(C)=C2C(=O)OC)c1[N+](=O)[O-] (stereo not drawn) returned RGS8-Gao 80.5, Avidin bead fluor 168*, RGS7-Gao reg 435.6*[activator], RGS4-Gao reg 130.4, RGS16-Gao 89.3, GSH fluor 20, RGS4-Gao HTS 130.4*, Avidin counter -0.2, RGS8-Gao confirm 97.5, RGS7-Gao single 97.6, RGS16-Gao conf 97.4, RGS4-Gao single 97.5 and RGS19-Gao conf 99.8.
For COC(=O)CNC(=O)CN1c2cccc3cccc(c23)S1(=O)=O the results were RGS8-Gao 98.3, Avidin bead fluor 28, RGS7-Gao reg 95.3, RGS4-Gao reg 100.3, RGS16-Gao 99.2 and GSH fluor 17.
Screening Cc1ccc(-c2nc(NC(=O)c3cc(C(C)(C)C)nn3C)sc2C)cc1Cl returned RGS8-Gao 100.1, Avidin bead fluor 6, RGS7-Gao reg inconclusive, RGS4-Gao reg 99.6 and RGS16-Gao 99.5.
Screening O=C1C(C=NCc2ccco2)=C(O)c2ccccc21 returned RGS8-Gao 87.4, Avidin bead fluor 8, RGS7-Gao reg 92.9, RGS4-Gao reg 90.5, RGS16-Gao -57.5*, GSH fluor 9, RGS4-Gao HTS 90.5*, Avidin counter 1.4, RGS8-Gao confirm 98.2, RGS7-Gao single 93.0, RGS16-Gao conf 95.8, RGS4-Gao single 96.8 and RGS19-Gao conf 98.7.
Screening Clc1ccc(C2=CSC3=NCCN23)cc1Cl returned RGS8-Gao 17.6*, Avidin bead fluor 0, RGS7-Gao reg -0.4*, RGS4-Gao reg -19.2*, RGS16-Gao -13.5*, GSH fluor 11, Avidin counter -0.1, RGS8-Gao confirm 102.2, RGS7-Gao single 90.7, RGS16-Gao conf 100.1, RGS4-Gao single 97.5 and RGS19-Gao conf 104.5.
Screening Cc1cc(=O)oc2cc(OC(C)C(=O)N3CCOCC3)ccc12 (stereo not drawn) returned RGS8-Gao 99.0, Avidin bead fluor 13, RGS7-Gao reg 96.3, RGS4-Gao reg 92.6, RGS16-Gao 91.4 and GSH fluor 7.
Screening COCCNC(=O)Cn1nc(-c2ccccc2OC)ccc1=O returned RGS8-Gao 158.4*[activator], Avidin bead fluor 5, RGS7-Gao reg 132.7, RGS4-Gao reg 132.9, RGS16-Gao 383.1, GSH fluor 57, RGS4-Gao HTS 132.9*, Avidin counter 1.3, RGS8-Gao confirm 107.2, RGS7-Gao single 82.5, RGS16-Gao conf 104.3, RGS4-Gao single 91.3 and RGS19-Gao conf 55.8.
Screening CC1(C)CC(=O)C(C=NCCN2CCN(C(=O)CCl)CC2)=C(O)C1 returned RGS8-Gao 100.6, Avidin bead fluor 3, RGS7-Gao reg inconclusive, RGS4-Gao reg 101.4 and RGS16-Gao 101.5.
